PubChem BioAssay (EPA / NIEHS)
Values joined by “and” are separate entries in the source; they are usually repeats but may differ in a detail not shown here. Identical values can stand only once. Results filed as inconclusive are left out. Where a structure was tested more than once in an assay, its records may differ in their call. Active and inactive are the calls of the source. How the source made its calls, unless noted: active means hit-call score of the fitted dose curve at least 0.9, where 1 is the maximum; inactive means score below 0.9.

What was measured:
[1] = CCTE_Mundy_HCI_Cortical_Synap_Neur_Matur_NeuriteLength: CCTE's Synaptogenesis and Neurite Maturation Assay in rat cortical cells for Neurite Length, Mundy Lab (AID 2284214)
Method in brief: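 Cultures of rat primary cortical cells received chemical at DIV 7 and were fixed at DIV 12, after glial arrest with AraC at DIV 5. Neurite length was measured by automated imaging of MAP2 immunofluorescence.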

[2] = CCTE_Mundy_HCI_Cortical_Synap_Neur_Matur_NeuriteSpotCountPerNeuron: CCTE's Synaptogenesis and Neurite Maturation Assay in rat cortical cells for Neurite Spot Count per Neuron Count, Mundy Lab (AID 2284215)
Method in brief: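 Rat primary cortical cultures given AraC at DIV 5, dosed from DIV 7 to DIV 12 with media change. Fixed, stained for MAP2, synaptophysin and Hoechst; neurite-associated synaptophysin puncta per neuron quantified by high-content imaging versus DMSO.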

[3] = TAMU_PeakParms_SingleDonor1434_Chronotropy: Texas A&M University (TAMU) 1.5-hr Human Induced Pluripotent Stem Cell (iPSC)-derived Cardiomyocytes Calcium (Ca+2) Flux Assay for Cardiotoxicity: Chronotropy (changes in peak frequency) (AID 2284217); details: actives raise or lower the signal
Method in brief: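 iPSC-CMs, donor 1434; 4 conc (0.2–100 uM), 0.5% v/v DMSO, 90 min, 37C/5% CO2; Ca2+ flux fluorescence → peak.freq.avg; peak.freq.avg = 0 dropped; bidirectional fit vs DMSO; EC05 POD.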

[4] = CCTE_Mundy_HCI_Cortical_Synap_Neur_Matur_SynapseCount: CCTE's Synaptogenesis and Neurite Maturation Assay in rat cortical cells for Synapse Count, Mundy Lab (AID 2284218)
Method in brief: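 Cells were plated, allowed 2 hr to attach, treated with AraC at DIV 5, then exposed to chemicals from DIV 7 until DIV 12. After fixation and MAP2/synaptophysin immunolabelling, synapses per neuron were quantified by automated imaging against DMSO.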

[5] = CCTE_Mundy_HCI_hN2_NOG_NeuriteLength: CCTE's Neurite Outgrowth Assay in human hN2 cells for Neurite Length, Mundy Lab (AID 2284220; active means hit-call score of the fitted dose curve at least 0.9, where 1 is the maximum)
Method in brief: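 Read-out is neurite length from high-content imaging of βIII-tubulin/Alexa Fluor-488-labelled neurons, referenced to DMSO controls.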

[6] = CCTE_Mundy_HCI_hN2_NOG_NeuronCount: CCTE's Neurite Outgrowth Assay in human hN2 cells for Neuron Count, Mundy Lab (AID 2284221; active means hit-call score of the fitted dose curve at least 0.9, where 1 is the maximum)
Method in brief: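 Read-out is the number of betaIII-tubulin-positive neurons imaged by automated high-content analysis, with DMSO as negative control.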

[7] = CCTE_Mundy_HCI_Cortical_Synap_Neur_Matur_CellBodySpotCount: CCTE's Synaptogenesis and Neurite Maturation Assay in rat cortical cells for Cell Body Spot Count, Mundy Lab (AID 2284223)
Method in brief: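 Primary rat cortical cultures, AraC added at DIV 5; dosed DIV 7 through DIV 12 […]. Fixed, stained for MAP2 and synaptophysin with Hoechst; cell body-associated synaptophysin puncta per neuron counted by high-content imaging, loss vs DMSO.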

[8] = CCTE_Mundy_HCI_hNP1_Pro_ResponderAvgInten: CCTE's Proliferation Assay in human neuroprogenitor cells, Mundy Lab (AID 2284224; active means hit-call score of the fitted dose curve at least 0.9, where 1 is the maximum;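 further: human neural progenitor cells hNP1 derived from WA09 embryonic stem cells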)
Method in brief: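 Proliferation read as average intensity of BrdU-positive cells, imaged at 26.25 h post-dosing: chemical exposure started after 40–44 h culture, BrdU during final 4 h, paraformaldehyde fixation. Positive-direction fit relative to DMSO.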

[9] = UKN4_HCS_LUHMES_cell_viability: Viability Assessment in the University of Konstanz (UKN) Leist Lab Neurite Outgrowth Assay in human LUHMES cells (UKN4) (AID 2284232)
Method in brief: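 Cells switched to differentiation medium at day 0, replated on day 2 in medium lacking cAMP and GDNF, and compound-treated once attached. Live staining began 23.5 h later, imaging followed at 24 h.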

[10] = UKN2_HCS_IMR90_cell_viability: Viability Assessment in the University of Konstanz (UKN) Leist Lab Neural Crest Cell Migration Assay in human induced IMR90 Pluripotent Stem Cells (UKN2) (AID 2284233);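 further: cells exposed to compound for 24 h after a 24 h migration phase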
Method in brief: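 Viability read as calcein-AM fluorescence by high-content imaging, Hoechst co-stain, 30 min. Human iPSC (IMR90) neural crest cells had migrated 24 h into stopper-defined gaps before 24 h chemical exposure. Fitted bidirectionally relative to DMSO.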

[11] = TAMU_HCS_1.5hr_SingleDonor1434_Cytotoxicity: Cytotoxicity Assessment using High-content Screening (HCS) Fluorescent Imaging for the Texas A&M University (TAMU) 1.5-hr Human Induced Pluripotent Stem Cell (iPSC)-derived Cardiotoxicity Assay (AID 2284234; active means hit-call score of the fitted dose curve at least 0.9, where 1 is the maximum)
Method in brief: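 Nuclear counts from Hoechst 33342 imaging define cytotoxicity here, with EC10 (10% cell-count loss relative to DMSO) as point of departure. iPSC cardiomyocytes received 0.2-100 uM test chemical in 0.5% DMSO for 1.5 h at 37 C.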

[12] = CCTE_Mundy_HCI_Cortical_NOG_NeuronCount: CCTE's Neurite Outgrowth Assay in rat cortical cells for Neuron Count, Mundy Lab (AID 2284236; active means hit-call score of the fitted dose curve at least 0.9, where 1 is the maximum;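 further: neurons counted by imaging betaIII-tubulin and Hoechst stained cortical cells; cells exposed to compound for about 48 hours before fixation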)
Method in brief: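 Read-out: neuron number by high-content imaging of betaIII-tubulin (Alexa Fluor-488) and Hoechst-labelled rat primary cortical cells.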

[13] = CCTE_Mundy_HCI_Cortical_NOG_BPCount: CCTE's Neurite Outgrowth Assay in rat cortical cells for Branch Point Count, Mundy Lab (AID 2284237);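 further: branch points counted about two days after chemical exposure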
Method in brief: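 Measured 50.33 h after dosing, this morphology endpoint uses rat primary cortical cultures labelled for betaIII-tubulin. Branch points are quantified by high-content imaging, with DMSO as negative control and baseline.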

[14] = CCTE_Mundy_HCI_hNP1_Casp3_7: CCTE's Caspase-Glo 3/7 Assay in human neuroprogenitor cells for Apoptosis, Mundy Lab (AID 2284240)
Method in brief: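 Luminescent caspase-3/7 readout, 26.5 h post-dose, in human neural progenitor cells from WA09 embryonic stem cells. Cells grew 40–44 h at 37 °C, 5% CO2 before chemical addition. Activity analysed as signal increase over DMSO baseline.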

[15] = CCTE_Mundy_HCI_hNP1_CellTiter: CCTE's Cell Titer-Glo 2 Assay in human neuroprogenitor cells for Viability, Mundy Lab (AID 2284241; active means hit-call score of the fitted dose curve at least 0.9, where 1 is the maximum;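 further: a hit is a drop in ATP luminescence versus DMSO meaning reduced viability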)
Method in brief: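 Viability read as luminescent ATP content (CellTiter-Glo, 30 min room temperature) twenty-four hours after dosing, relative to DMSO. Cells: WA09-derived hNP1 neuroprogenitors on poly-L-ornithine/laminin, plated 40 to 44 hours before chemical.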

[16] = CCTE_Mundy_HCI_Cortical_Synap_Neur_Matur_NeuronCount: CCTE's Synaptogenesis and Neurite Maturation Assay in rat cortical cells for Neuron Count, Mundy Lab (AID 2284242; active means hit-call score of the fitted dose curve at least 0.9, where 1 is the maximum;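 further: neuron number from Hoechst nuclei and MAP2 staining by high-content imaging; hits reduce neuron count versus DMSO baseline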)
Method in brief: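 Cortical cells from rat are plated, treated with AraC at DIV 5, and exposed to test chemicals with a media change at DIV 7. At DIV 12 they are fixed and immunostained (MAP2, synaptophysin), and imaged neuron counts are compared against DMSO controls.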

[17] = IUF_NPC2c_oligodendrocyte_migration_120hr: Leibniz Research Institute for Environmental Medicine (IUF) 120-hour Neural Progenitor Cell Migration Assay for Oligodendrocyte Migration (NPC2c) (AID 2284297);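 further: O4-positive oligodendrocyte migration distance divided by radial glia migration distance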
Method in brief: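 Human fetal neural progenitor spheres (0.3 mm) are plated on poly-D-lysine/laminin in N2 differentiation medium and exposed for 120 h, with half-medium renewal at day 3. Oligodendrocyte (O4+) migration distance comes from ICC imaging, normalised to radial glia migration.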

[18] = IUF_NPC2a_radial_glia_migration_120hr: Leibniz Research Institute for Environmental Medicine (IUF) 120-hour Neural Progenitor Cell Migration Assay for Radial Glia Migration (NPC2a) (AID 2284298)
Method in brief: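 Human fetal-cortex neural progenitor spheres (0.3 mm) plated on poly-D-lysine/laminin in N2 differentiation medium, exposed 120 h at 37C with half-medium renewal at day 3. Radial glia migration distance (um) measured from Hoechst-stained nuclei images; DMSO baseline.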

[19] = IUF_NPC2a_radial_glia_migration_72hr: Leibniz Research Institute for Environmental Medicine (IUF) 72-hour Neural Progenitor Cell Migration Assay for Radial Glia Migration (NPC2a) (AID 2284299)
Method in brief: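 Single 0.3 mm neurospheres were plated per well in N2 differentiation medium and exposed from the start of differentiation. After 72 hours, brightfield images were taken and radial glia migration from the sphere core edge was measured manually in four directions, averaged per well.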

[20] = IUF_NPC2b_neuronal_migration_120hr: Leibniz Research Institute for Environmental Medicine (IUF) 120-hour Neural Progenitor Cell Migration Assay for Neuron Migration (NPC2b) (AID 2284300)
Method in brief: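 0.3 mm hNPC spheres on poly-D-lysine/laminin in N2 differentiation medium exposed 120 h, half-medium refresh day 3; 7 concentrations, DMSO max 0.1%. Neuron (TUBB3) distance from sphere core by ICC imaging, normalised to radial glia migration.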

[21] = IUF_NPC3_neuronal_differentiation_120hr: Leibniz Research Institute for Environmental Medicine (IUF) 120-hour Neuronal Differentiation Assay (NPC3) (AID 2284301)
Method in brief: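 hNPC spheres, PDL/laminin, DMEM/F12 3:1 + 1% N2, 37C, 5% CO2; 7 concentrations + solvent control, 5 d exposure, half-change day 3. Fix 120 h; TUBB3/Hoechst ICC, CNN neuron calling; % neurons vs nuclei, DMSO-normalized.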

[22] = IUF_NPC4_neurite_area_120hr: Leibniz Research Institute for Environmental Medicine (IUF) 120-hour Neuronal Morphology Assay for Neurite Area (NPC4) (AID 2284305; active means hit-call score of the fitted dose curve at least 0.9, where 1 is the maximum)
Method in brief: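 hNPC spheres on PDL/laminin, N2 medium, 37C/5% CO2; dosed day 0, half-medium refresh day 3; fixed 120 h; TUBB3/Hoechst ICC, high-content imaging; neurite area = mean pixels per neuron (nuclei excluded); DMSO baseline, max 0.1%.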

[23] = IUF_NPC2-5_cytotoxicity_72hr: Cytotoxicity Assessment at 72 hours in the Leibniz Research Institute for Environmental Medicine (IUF) Neural Progenitor Cell Migration and Differentiation Assay for Cytotoxicity (NPC2-5) (AID 2284306; active means hit-call score of the fitted dose curve at least 0.9, where 1 is the maximum;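 further: LDH release into supernatant measured by resorufin fluorescence marking membrane damage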)
Method in brief: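 hNPC spheres (0.3 mm), PDL/laminin, DMEM/F12 3:1 + 1% N2; cpd from d0, 7 concs + SC, DMSO max 0.1%; half-medium refresh d3. Readout: supernatant LDH via resorufin fluorescence (RFU), 72 h; gain-of-signal fit.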

[24] = IUF_NPC2-5_cytotoxicity_120hr: Cytotoxicity Assessment at 120 hours in the Leibniz Research Institute for Environmental Medicine (IUF) Neural Progenitor Cell Migration and Differentiation Assay (NPC2-5) (AID 2284307; active means hit-call score of the fitted dose curve at least 0.9, where 1 is the maximum;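 on AC50: LDH released into supernatant as membrane damage marker via resorufin fluorescence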)
Method in brief: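 Human fetal (GW 16-19) neural progenitor spheres (0.3 mm) plated on poly-D-lysine/laminin in N2 differentiation medium, exposed 120 h with half-medium renewal at day 3; 7 concentrations plus solvent control, DMSO ≤0.1%. LDH release in supernatant read by resorufin fluorescence.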

[25] = IUF_NPC2-5_cell_number_120hr: Cell Number Assessment at 120 hours in the Leibniz Research Institute for Environmental Medicine (IUF) Neural Progenitor Cell Migration and Differentiation Assay (NPC2-5) (AID 2284308);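 further: count of Hoechst-stained nuclei in migration zone around plated human neural progenitor spheres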
Method in brief: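 Human fetal neural progenitor spheres (0.3 mm) plated on poly-D-lysine/laminin in N2 differentiation medium, exposed five days across 7 concentrations with half-medium refresh at day 3. Hoechst-positive nuclei counted in migration area at 120 h, relative to DMSO.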

[26] = IUF_NPC2-5_viability_120hr: Viability Assessment at 120 hours in the Leibniz Research Institute for Environmental Medicine (IUF) Neural Progenitor Cell Migration and Differentiation Assay (NPC2-5) (AID 2284312)
Method in brief: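 Human fetal neural progenitor spheres (0.3 mm) plated on poly-D-lysine/laminin in N2 differentiation medium, exposed 120 h with half-medium refresh at day 3. Viability by alamar blue resazurin fluorescence; 7 concentrations, DMSO max 0.1%.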

[27] = CCTE_Mundy_HCI_iCellGluta_NOG_NeuriteLength: CCTE's Neurite Outgrowth Assay in iCellGluta cells for Neurite Length, Mundy Lab (AID 2284318; active means hit-call score of the fitted dose curve at least 0.9, where 1 is the maximum)
Method in brief: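 Automated high-content imaging of betaIII-tubulin (Alexa Fluor-488) and Hoechst-stained cells gave neurite length, normalized to the DMSO baseline.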

[28] = TAMU_PeakParms_SingleDonor1434_Asystole: Texas A&M University (TAMU) 1.5-hr Human Induced Pluripotent Stem Cell (iPSC)-derived Cardiomyocytes Calcium (Ca+2) Flux Assay for Cardiotoxicity: Asystole (quiescence of beating) (AID 2284328; active means hit-call score of the fitted dose curve at least 0.9, where 1 is the maximum)
Method in brief: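 Donor 1434 iPSC-cardiomyocytes exposed 90 min at 37C, 5% CO2, to 0.2, 1, 10 and 100 uM in 0.5% DMSO. Ca2+ dye fluorescence gave average peak frequency; POD is EC95, a 95% beat-rate drop versus controls.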

[29] = IUF_NPC1_cytotoxicity_72hr: Cytotoxicity Assessment at 72 hours in the Leibniz Research Institute for Environmental Medicine (IUF) Neural Progenitor Cell Proliferation Assay (NPC1) (AID 2284332; active means hit-call score of the fitted dose curve at least 0.9, where 1 is the maximum;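 further: rising LDH signal means more cytotoxicity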)
Method in brief: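 Membrane-integrity loss is scored from LDH released into the medium, detected as resorufin fluorescence, with activity fitted upward relative to baseline. Test material stays on human fetal-derived progenitor spheres for 72 h.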

[30] = CCTE_Mundy_HCI_iCellGluta_NOG_NeuriteCount: CCTE's Neurite Outgrowth Assay in iCellGluta cells for Neurite Count, Mundy Lab (AID 2284342; active means hit-call score of the fitted dose curve at least 0.9, where 1 is the maximum;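 further: chemical exposure about 48 hours starting 2 hours after plating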)

Measured: AC50

[CH3][Hg][Cl]
active: [1] 0.428 µM | [2] 0.576 µM | [3] 21.2 µM | [4] 0.582 µM | [5] 0.099 µM | [6] 0.172 µM | [8] 2.12 µM | [9] 0.381 µM | [10] 5 µM | [11] 8.35 µM | [12] 708 nM and 631 nM | [13] 0.244 µM | [14] 1.15 µM | [15] 9.57 µM | [16] 0.85 µM | [17] 0.128 µM | [18] 1.05 µM and 160 nM | [19] 1.11 µM and 255 nM | [20] 0.138 µM | [21] 325 nM and 124 nM | [22] 629 nM and 78.3 nM | [24] 0.275 µM | [25] 823 nM and 130 nM | [26] 0.276 µM | [27] 0.0763 µM | [30] 0.0965 µM
inactive: [7] | [17] | [20] | [23] | [24] | [26] | [28] | [29]
